Among the data in PubChem BioAssay are growth inhibition, inhibition and outcome values, retold here.

SMILES strings stand for the structures. A number with no mark means an inactive call. For some of these results: Potency and affinity values are given separately. Activity calls are given as the source filed them. Unless noted, how the calls were made is not given here.

Assay [1] can be described thus: antimalarial activity against Dd2 strain (AID 2302;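 active means growth inhibition above 50% at the single 2 µM test dose, taken to imply half-maximal potency below 2 µM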;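 further: 0% = DMSO untreated growth and 100% = chloroquine plus artemisinin killed control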). The conditions noted are these: P. falciparum Dd2 in RBCs, LDH growth readout, 72 h; at 2 µM; hits give high values.
Assay [2] can be described thus: human hepatoma cell viability loss – ATP luminescence, cytotoxicity control for P. falciparum antimalarial project, primary screen (AID 2303;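 active means inhibition above 50%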;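 further: 0% = DMSO wells and 100% = digitonin-killed cells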). The conditions noted are these: HepG2 viability, 24-48 h, at 10 µM, hits give high values.
Assay [3] has as its target L-lactate dehydrogenase (Plasmodium falciparum (isolate CDC / Honduras)) (UniProt Q27743). The assay is described as follows: PfLDH activity inhibition – cell lysate, 3D7 strain, counter-screen for P. falciparum growth inhibition project (AID 2304).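 Further: 0% = vehicle and 100% = reference inhibitor.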 Particulars: P. falciparum 3D7 crude extract, LDH APAD/NBT absorbance; at 2 µM; hits give high values. (The purpose of a counterscreen is to sort out artefacts and off-target activity.)

Assay [4] is described as follows: inhibition of 3D7 malaria parasite growth – strain 3D7 (AID 2306).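 Further: 0% = DMSO wells and 100% = chloroquine plus artemisinin control wells.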 Particulars: P. falciparum 3D7 erythrocytic growth, LDH absorbance, 72 h; at 2 µM; hits give high values.
Assay [5] concerns the target Calcium-dependent protein kinase 1 (Plasmodium falciparum (isolate 3D7)) (UniProt P62344). The assay is described as follows: PfCDPK1 kinase inhibitors, biochemical, TCAMS library (AID 1159585; cut-off not given, nearly all actives have IC50 up to about 0.98 µM;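 further: inhibitors leave more ATP so luminescence rises with inhibition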). Particulars: recombinant PfCDPK1, Kinase-Glo ATP depletion luminescence. On the technique in general: Kinase-Glo measures the ATP left after a reaction by luminescence.
Assay [6] deals with Plasmodium falciparum protein kinase 6 (PK6, PF3D7_1337100) (UniProt Q8IDW1). Description: PfPK6 kinase inhibitors, biochemical, TCAMS library (AID 1159586). Particulars: recombinant PfPK6, Kinase-Glo ATP depletion luminescence.
Assay [7] addresses Protein kinase 7 (PK7), Plasmodium falciparum 3D7 (PF3D7_0213400) (UniProt Q7YTF7). The assay is described as follows: inhibition of Plasmodium PK7 catalytic activity – biochemical, TCAMS antimalarial set, Kinase-Glo luminescence (AID 1159587). The conditions noted are these: recombinant PfPK7, Kinase-Glo ATP depletion luminescence.
The target in assay [8] is Calcium-dependent protein kinase 4 (Plasmodium falciparum (isolate 3D7)) (UniProt Q8IBS5). The assay is described as follows: PfCDPK4 kinase inhibitors, biochemical, TCAMS library (AID 1159588; cut-off not given, nearly all actives have IC50 up to about 0.91 µM). Particulars: recombinant PfCDPK4, Kinase-Glo ATP depletion luminescence.
Calcium-dependent protein kinase 4 (Plasmodium falciparum (isolate 3D7)), sequence (Q8IBS5 whole entry, looked up): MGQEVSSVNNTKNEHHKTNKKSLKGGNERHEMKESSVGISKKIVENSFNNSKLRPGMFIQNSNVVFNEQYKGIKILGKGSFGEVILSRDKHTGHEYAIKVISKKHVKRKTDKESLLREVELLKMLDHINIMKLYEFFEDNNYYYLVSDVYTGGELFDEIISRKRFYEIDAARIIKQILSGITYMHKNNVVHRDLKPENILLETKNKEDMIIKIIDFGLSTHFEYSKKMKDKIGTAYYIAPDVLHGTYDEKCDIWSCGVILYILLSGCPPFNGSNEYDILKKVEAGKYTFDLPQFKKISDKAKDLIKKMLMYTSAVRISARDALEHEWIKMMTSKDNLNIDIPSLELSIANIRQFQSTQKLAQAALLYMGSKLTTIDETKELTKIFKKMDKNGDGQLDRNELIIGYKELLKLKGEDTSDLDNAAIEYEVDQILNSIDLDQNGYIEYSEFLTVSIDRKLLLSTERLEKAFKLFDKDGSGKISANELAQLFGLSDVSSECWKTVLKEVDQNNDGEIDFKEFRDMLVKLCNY

Protein kinase 7 (PK7), Plasmodium falciparum 3D7 (PF3D7_0213400), sequence (Q7YTF7 1-343): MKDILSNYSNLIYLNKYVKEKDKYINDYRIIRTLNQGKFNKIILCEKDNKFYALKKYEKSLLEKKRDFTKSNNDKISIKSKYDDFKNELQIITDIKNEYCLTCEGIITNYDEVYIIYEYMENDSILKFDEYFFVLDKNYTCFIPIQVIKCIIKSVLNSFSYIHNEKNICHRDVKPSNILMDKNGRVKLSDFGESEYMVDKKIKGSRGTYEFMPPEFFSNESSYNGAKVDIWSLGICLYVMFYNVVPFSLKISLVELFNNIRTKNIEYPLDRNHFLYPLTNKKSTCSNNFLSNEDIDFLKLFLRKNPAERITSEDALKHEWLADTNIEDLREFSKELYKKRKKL
Plasmodium falciparum protein kinase 6 (PK6, PF3D7_1337100), sequence (Q8IDW1 1-305): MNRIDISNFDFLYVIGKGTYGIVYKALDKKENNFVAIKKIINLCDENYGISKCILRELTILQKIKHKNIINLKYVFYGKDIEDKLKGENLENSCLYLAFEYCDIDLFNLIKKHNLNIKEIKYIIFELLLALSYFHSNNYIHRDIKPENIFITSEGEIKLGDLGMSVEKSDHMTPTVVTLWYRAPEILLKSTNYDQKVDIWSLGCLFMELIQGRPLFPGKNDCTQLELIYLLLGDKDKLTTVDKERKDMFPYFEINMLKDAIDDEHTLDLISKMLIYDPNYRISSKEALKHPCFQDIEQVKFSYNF
L-lactate dehydrogenase (Plasmodium falciparum (isolate CDC / Honduras)), sequence (Q27743 whole entry, looked up): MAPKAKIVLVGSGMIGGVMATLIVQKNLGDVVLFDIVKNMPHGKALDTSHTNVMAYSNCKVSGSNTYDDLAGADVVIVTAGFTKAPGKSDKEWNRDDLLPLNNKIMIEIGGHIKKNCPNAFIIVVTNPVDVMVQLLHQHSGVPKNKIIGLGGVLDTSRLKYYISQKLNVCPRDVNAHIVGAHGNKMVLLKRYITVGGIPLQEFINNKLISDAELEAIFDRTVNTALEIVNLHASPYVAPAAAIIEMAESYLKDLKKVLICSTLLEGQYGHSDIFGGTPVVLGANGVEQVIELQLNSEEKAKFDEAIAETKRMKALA
Calcium-dependent protein kinase 1 (Plasmodium falciparum (isolate 3D7)), sequence (P62344 whole entry, looked up): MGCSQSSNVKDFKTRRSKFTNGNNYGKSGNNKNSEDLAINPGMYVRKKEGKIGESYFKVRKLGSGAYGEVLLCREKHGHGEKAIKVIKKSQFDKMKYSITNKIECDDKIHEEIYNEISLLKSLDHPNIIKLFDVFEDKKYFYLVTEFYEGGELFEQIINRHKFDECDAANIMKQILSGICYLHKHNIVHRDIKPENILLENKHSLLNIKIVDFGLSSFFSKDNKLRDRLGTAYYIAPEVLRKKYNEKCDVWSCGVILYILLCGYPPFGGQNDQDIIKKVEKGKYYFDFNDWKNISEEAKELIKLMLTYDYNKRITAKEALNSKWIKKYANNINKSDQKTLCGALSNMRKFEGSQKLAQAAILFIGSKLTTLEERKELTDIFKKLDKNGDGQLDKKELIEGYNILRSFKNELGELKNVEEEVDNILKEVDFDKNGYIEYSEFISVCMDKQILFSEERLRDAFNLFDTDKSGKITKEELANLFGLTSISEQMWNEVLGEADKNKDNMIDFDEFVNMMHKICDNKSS

One may read the inhibition as the change of the read-out against control, counted positive when it falls. Regarding `CC(=O)N(C)c1ccc(C(=O)Nc2cccc(-c3cccc(-c4nc5ccc(C(F)(F)F)cc5[nH]4)c3)c2)cc1`, the growth inhibition in assay [1] is 29%; in assay [4], 96% (active). Besides, the inhibition is 31% in assay [2] and -6% in assay [3]. Moreover, the outcome in assay [5], in assay [6], in assay [7] and in assay [8] was inactive.

For `COc1ccc2nccc([C@@H](O)CN3CCC(NC(=O)C(c4cccs4)N4CCN(c5ccc(F)cc5)CC4)CC3)c2c1` (stereo not given in full), the growth inhibition in assay [1] was 45%; in assay [4] it was 97% (active). The inhibition in assay [2] was 9%; in assay [3], 3%. The outcome in assay [5], in assay [6], in assay [7] and in assay [8] was inactive.

For `CC(C)C[C@H](NC(=O)c1cc2ccccc2s1)C(=O)N[C@H]1CCN(Cc2ccc(OC[C@@H]3CCCN3C)c3ccccc23)C1`, the growth inhibition in assay [1] is 93% (active); in assay [4] it was 101% (active). In addition, the inhibition in assay [2] was 69% (active); in assay [3], -2%. Also, the outcome in assay [5], in assay [6], in assay [7] and in assay [8] was inactive.

As for `COc1cc(NC(=O)c2nn(CCCN3CCC(N4CCCC4)CC3)cc2-c2ccc(Cl)c(Cl)c2)cc(OC)c1OC`, the growth inhibition in assay [1] is 100% (active); in assay [4] it was 103% (active). Further, the inhibition in assay [2] was 76% (active); in assay [3], -5%. Further, the outcome in assay [5], in assay [6], in assay [7] and in assay [8] was inactive.

On to `Fc1cccc(COc2ccc(Nc3ncnc4cc(/C=C/[C@@H]5CCCN5)sc34)cc2Cl)c1`, for which the growth inhibition in assay [1] is 56% (active); in assay [4], 100% (active). For the same compound, the inhibition in assay [2] was 17%; in assay [3], -7%. The result in assay [5], in assay [6], in assay [7] and in assay [8] was inactive.

`Cc1cccc2[nH]c(-c3ccc(-c4cccc(CN5CCN(CC6CCCN(C)C6)CC5)c4)s3)nc12` (stereo not given): the growth inhibition in assay [1] was 99% (active); in assay [4], 100% (active). The inhibition is 47% in assay [2] and 4% in assay [3]. Besides, the outcome in assay [5], in assay [6], in assay [7] and in assay [8] was inactive.

On to `c1cc(CN2CCCCC2)cc(-c2ccc(-c3nc4ccccc4[nH]3)s2)c1`, for which the values for the growth inhibition in assay [1] and in assay [4] were 100% (active) and 101% (active), respectively. Moreover, the inhibition in assay [2] was 11%; in assay [3] it was 2%. In addition, the outcome in assay [5], in assay [6], in assay [7] and in assay [8] was inactive.

Take `CN1CCN(c2nsc3ccc(-c4ccc(NC(=O)Nc5ccccc5)cc4)cc23)CC1`: the figures for the growth inhibition in assay [1] and in assay [4] were 98% (active) and 102% (active), respectively. The results for the inhibition in assay [2] and in assay [3] were 38% and -1%, respectively. In addition, the result in assay [5], in assay [6], in assay [7] and in assay [8] was inactive.

As for `CC(C)NCc1ccc(-c2ccc(NC(=O)c3cccc(C#N)c3)cc2)cc1`, the growth inhibition in assay [1] was 77% (active); in assay [4] it was 99% (active). The inhibition was 40% in assay [2] and -2% in assay [3]. For the same compound, the result in assay [5], in assay [6], in assay [7] and in assay [8] was inactive.

With `O=[N+]([O-])c1cccc(-n2nc(NCc3ccc(Cl)cc3)nc2-c2ccc(F)c(C(F)(F)F)c2)c1`, the growth inhibition is 93% (active) in assay [1] and 98% (active) in assay [4]. Further, the figures for the inhibition in assay [2] and in assay [3] were 6% and -3%, respectively. The outcome in assay [5], in assay [6], in assay [7] and in assay [8] was inactive.

Take `CCOc1ccc2ccccc2c1C(=O)Nc1cc(C)nn1-c1nc(C)cc(=O)[nH]1`: the figures for the growth inhibition in assay [1] and in assay [4] were 86% (active) and 93% (active), respectively. For the same compound, the values for the inhibition in assay [2] and in assay [3] were 28% and -1%, respectively. Also, the outcome in assay [5], in assay [6], in assay [7] and in assay [8] was inactive.

As to `COc1ccc(C(=O)Nc2ccc(Cl)cc2C(=O)Nc2ccncc2)cc1`, the values for the growth inhibition in assay [1] and in assay [4] were 29% and 91% (active), respectively. In addition, the inhibition in assay [2] is 7%; in assay [3], 1%. Besides, the result in assay [5], in assay [6], in assay [7] and in assay [8] was inactive.

Consider `c1cc(-c2ccc(CN3CCCC3)cc2)cc(-c2nc3ccccc3[nH]2)c1`, for which the growth inhibition is 52% (active) in assay [1] and 100% (active) in assay [4]. Moreover, the inhibition in assay [2] was 25%; in assay [3], 0%. For the same compound, the result in assay [5], in assay [6], in assay [7] and in assay [8] was inactive.

`CC(=O)CCc1ccc(OCCN(Cc2ccccc2C(F)(F)F)c2ccc(C#N)c(C(F)(F)F)c2)cc1`: the growth inhibition in assay [1] was 87% (active); in assay [4], 100% (active). In addition, the inhibition in assay [2] was 14%; in assay [3] it was 0%. Also, the outcome in assay [5], in assay [6], in assay [7] and in assay [8] was inactive.

Turning to `CCCNCc1ccc(-c2ccc(CN(C(=O)c3nn(-c4ccccc4)nc3C)C3CC3)cc2)nc1`, the growth inhibition in assay [1] was -3%; in assay [4], 101% (active). In addition, the values for the inhibition in assay [2] and in assay [3] were 23% and -2%, respectively. Besides, the outcome in assay [5], in assay [6], in assay [7] and in assay [8] was inactive.

Consider `N#Cc1cccc(C(=O)Nc2cccc(-c3ccc(CN4CCC(O)CC4)cc3)c2)c1`, for which the figures for the growth inhibition in assay [1] and in assay [4] were 2% and 86% (active), respectively. In addition, the inhibition in assay [2] is 15%; in assay [3] it was 1%. Besides, the outcome in assay [5], in assay [6], in assay [7] and in assay [8] was inactive.

As for `CCOc1c(CNCCCNc2nc3ccccc3[nH]2)cc(Br)cc1OC`, the growth inhibition was 0% in assay [1] and 99% (active) in assay [4]. The inhibition in assay [2] is 29%; in assay [3], 2%. Further, the result in assay [5], in assay [6], in assay [7] and in assay [8] was inactive.

In the case of `O=C(N[C@@H](Cc1ccccc1)[C@H](O)CNC1CCOCC1)c1cc(C2CCCC2)cc(N2CCCCS2(=O)=O)c1`, the growth inhibition is 98% (active) in assay [1] and 100% (active) in assay [4]. The results for the inhibition in assay [2] and in assay [3] were 3% and -1%, respectively. In addition, the outcome in assay [5], in assay [6], in assay [7] and in assay [8] was inactive.

On to `COc1ccc2c(c1)CCN(CCN1CCC(CNC(=O)c3ccc(-c4ccc(C#N)cc4)cc3)CC1)C2`, for which the growth inhibition is 51% (active) in assay [1] and 100% (active) in assay [4]. Besides, the inhibition is 40% in assay [2] and 2% in assay [3]. In addition, the outcome in assay [5], in assay [6], in assay [7] and in assay [8] was inactive.

As to `CCNC(=O)c1ccc2c(c1)c(C)c(C)n2Cc1ccc(F)cc1`, the growth inhibition in assay [1] is 91% (active); in assay [4], 93% (active). Further, the inhibition in assay [2] is 25%; in assay [3], -1%. The result in assay [5], in assay [6], in assay [7] and in assay [8] was inactive.
